# Values without a mark were called inactive. Results filed as inconclusive are left out. A call without a number means that no potency is given here. The source made the active and inactive calls. Unless noted, the call rests on the fitted dose curve; in most records, active means well fitted curve in the direction sought with a large enough effect in the repeat runs; inconclusive means weak or mixed curves; inactive means no such curve, though single readings can be large; an effect the other way counts as inactive or inconclusive.
# What was measured:
# [1] = qHTS assay to identify small molecule agonists of the hypoxia (HIF-1) signaling pathway - cell viability counter screen (AID 1224844; calls by dose curve; further: nearly all actives have a fitted effect of over 50% in size)
# Procedure, shortened: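 In this counter screen, HRE-bla ME-180 cell viability after 17 hrs of compound exposure at 37C was read by CellTiter-Glo luminescence, multiplexed with the beta-lactamase reporter measurement.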
# [2] = qHTS assay to identify small molecule agonists of H2AX (AID 1224845; active means well fitted activation curve with a large enough effect in the signal ratio in the repeat runs, not every such curve was filed as active; the % refers to the signal ratio)
# Procedure, shortened: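 Phospho-H2AX Ser139 measured by HTRF (ex 320 nm; em 665 and 620 nm) after 24 hr antibody incubation. Compounds, 15 concentrations, 0.76% DMSO, were applied to CHO-K1 cells for 3hr at 37C before lysis.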
# [3] = qHTS assay to identify small molecule agonists of the hypoxia (HIF-1) signaling pathway (AID 1224846; active means well fitted activation curve with a large enough effect in the signal ratio in the repeat runs, not every such curve was filed as active; the % refers to the signal ratio)
# Procedure, shortened: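 ME-180 HRE-bla reporter cells; compounds in DMSO, 17 h at 37C; read-out beta-lactamase via CCF4-AM FRET.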
# [4] = qHTS assay to identify small molecule agonists of H2AX - cell viability counter screen (AID 1224847; calls by dose curve; further: nearly all actives have a fitted effect of over 30% in size; further: potency means the concentration at half of the fitted maximal effect)
# Procedure, shortened: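 We seed wild-type CHO-K1 cells overnight, treat them for 3 hr at 37C with compounds in 15-concentration series, and quantify remaining viability by CellTiter-Glo luminescence.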
# [5] = qHTS RealTime-Glo MT Cell Viability Assay in HepG2 cells - 24 hour (AID 1224867); further: nearly all actives have a fitted effect of over 50% in size
# Procedure, shortened: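 HepG2 cells (600/well) were dispensed with RealTime-Glo reagents, incubated 5 h at 37 °C, then treated with compounds in DMSO for up to 40 h. Nonlytic NanoLuc luminescence reflecting viable cells was read at each stated time point.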
# [6] = qHTS RealTime-Glo MT Cell Viability Assay in HEK293 cells - 32 hour (AID 1224868); further: nearly all actives have a fitted effect of over 50% in size; further: potency means the concentration at half of the fitted maximal effect
# Procedure, shortened: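 HEK293 cells seeded with NanoLuc/prosubstrate reagent, rested 5 h at 37 C, then dosed and kept at 37 C up to 40 h. Nonlytic real-time luminescence from viable cells read at 0, 8, 16, 24, 32 and 40 h.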
# [7] = A CellTox Green Cytotoxicity Assay to monitor cytotoxicity in HEK293 cells - 0 hour (AID 1224869); further: nearly all actives have a fitted effect of over 50% in size
# Procedure, shortened: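 Real-time, in one plate: 600 HEK293 cells/well with dead-cell DNA dye, pinned compound after 5 h, 37 C incubation over 40 h; viable cells give no appreciable fluorescence.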
# [8] = qHTS RealTime-Glo MT Cell Viability Assay in HepG2 cells - 40 hour (AID 1224870); further: nearly all actives have a fitted effect of over 50% in size
# Procedure, shortened: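 Real-time viability: cells seeded at 600 per well together with NanoLuc and cell-permeant prosubstrate, compounds added after 5 h incubation. Luminescence tracked at 0, 8, 16, 24, 32 and 40 h of exposure.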
# [9] = qHTS assay to identify small molecule antagonists of the estrogen related receptor (ERR) signaling pathway from Tox21 library (AID 1224848); further: nearly all actives have a fitted effect of over 50% in size; further: potency means the concentration at half of the fitted maximal effect
# Procedure, shortened: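 ERR cell line, 2,000 cells/well. 6 h settle, then compound (DMSO) added; 18 h at 37 C; ONE-Glo luminescence after 30 min RT.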
# [10] = qHTS assay to identify small molecule agonists of the estrogen related receptor (ERR) signaling pathway from Tox21 library (AID 1224849; calls by dose curve; further: nearly all actives have a fitted effect of over 15% in size); conditions: ERR reporter cell line, ONE-Glo luciferase, 18 h; at 92.4 µM (top of the series) unless noted
# Procedure, shortened: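 Luciferase activity in ERR pathway reporter cells served as the agonist readout; exposure lasted 18 h at 37 C, with ONE-Glo detection after 30 min at room temperature.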
Compound,Potency [1],Potency [2],outcome [3],Potency [4],Potency [5],Potency [6],Potency [7],Potency [8],Potency [9],"activity change, positive = activation [10]"
O=C(O)c1ccc2[nH]cc(CCCCN3CC=C(c4ccccc4)CC3)c2c1,inactive,inactive,inactive,inactive,inactive,inactive,inactive,inactive,–,–
CC1(C(=O)Nc2ccc(O)c(Cl)c2Cl)CCCCC1,inactive,inactive,inactive,–,inactive,–,inactive,inactive,61.1 µM (active),-35.4%
CCC1(c2ccccc2)C(=O)NC(=O)NC1=O,inactive,inactive,inactive,inactive,inactive,inactive,inactive,inactive,–,–
Cc1cc(C)c(C(=O)P(=O)(C(=O)c2c(C)cc(C)cc2C)c2ccccc2)c(C)c1,inactive,inactive,inactive,–,inactive,inactive,inactive,inactive,inactive,-2.99%
CCCCCCBr,inactive,inactive,inactive,–,inactive,inactive,inactive,–,inactive,0.352%
CC(=O)C(Cl)Cl,inactive,inactive,inactive,–,inactive,inactive,inactive,inactive,inactive,4.96%
O=C(CCCN1CCC(n2c(=O)[nH]c3ccccc32)CC1)c1ccc(F)cc1,inactive,inactive,inactive,inactive,inactive,–,inactive,–,–,–
CCC(Cl)[N+](=O)[O-] (configuration not stated),inactive,inactive,inactive,–,inactive,inactive,inactive,inactive,inactive,-7.71%
Oc1c(Cl)cccc1Cl,inactive,inactive,inactive,inactive,inactive,inactive,inactive,inactive,–,–
c1ccc(N2CCNCC2)cc1,inactive,inactive,inactive,inactive,inactive,inactive,inactive,inactive,–,–
CC(C)NCC(O)c1ccc(N)c(C#N)c1 (configuration not stated),inactive,inactive,inactive,inactive,inactive,inactive,inactive,inactive,–,–
c1coc(-c2nc3ccccc3[nH]2)c1,inactive,inactive,inactive,80 µM (active),inactive,–,inactive,inactive,–,–
Nc1n[nH]c(N)n1,inactive,inactive,inactive,inactive,inactive,–,inactive,–,–,–
CNNC,inactive,inactive,inactive,–,inactive,inactive,inactive,inactive,inactive,6.11%
CC1(C)COP(Oc2ccccc2)OC1,inactive,inactive,inactive,–,inactive,inactive,inactive,inactive,inactive,6.55%
Nc1cc2c3c(c1)C(c1ccccc1)=N[C@@H](NC(=O)c1cccnc1)C(=O)N3CC2,inactive,inactive,inactive,inactive,inactive,inactive,inactive,inactive,–,–
CC(C(=O)c1ccccc1)N(C)C (configuration not stated),inactive,inactive,inactive,inactive,inactive,inactive,inactive,inactive,–,–
O=[N+]([O-])c1cccc2c([N+](=O)[O-])cccc12,inactive,inactive,inactive,–,inactive,49.2 µM (active),inactive,inactive,30.8 µM (active),-66%
COP(=S)(OC)Oc1c(Cl)cc(C)cc1Cl,inactive,inactive,inactive,–,inactive,inactive,inactive,inactive,inactive,0.872%
CC(C)CC#N,inactive,inactive,inactive,inactive,inactive,inactive,inactive,inactive,–,–
CCNc1nc(NC(C)C)nc(OC)n1,inactive,inactive,inactive,–,inactive,inactive,inactive,inactive,inactive,-0.534%
COC(=O)c1c(C(F)F)nc(C(F)(F)F)c(C2=NCCS2)c1CC(C)C,inactive,inactive,inactive,–,inactive,inactive,inactive,inactive,inactive,1.38%
Cc1nc(N)nc(N)n1,inactive,inactive,inactive,inactive,inactive,inactive,inactive,inactive,–,–
CCOC(=O)NC(=S)Nc1ccccc1NC(=S)NC(=O)OCC,inactive,inactive,inactive,–,inactive,–,inactive,inactive,inactive,11.4% (active)
COc1cc2c(cc1OC)[C@@]13CCN4CC5=CCO[C@H]6CC(=O)N2[C@H]1[C@H]6[C@H]5C[C@H]43,inactive,inactive,inactive,inactive,inactive,inactive,inactive,inactive,–,–
O=c1oc2ccccc2c(O)c1C1CCCc2ccccc21 (configuration not stated),inactive,inactive,inactive,–,inactive,inactive,inactive,inactive,–,-20.9%

# Source: PubChem BioAssay (Tox21)
